According to ChEMBL document CHEMBL5606460, “ASAP - DENV-2 NS2B-NS3 protease fluorescence single point” (2024):
In all, about 2,000 compounds went through this assay and about 110 (5.5%) showed an effect of 50% or more. The entries come from a sample that favours strong results as a whole.

Biological target: Genome polyprotein (dengue virus type 2) (UniProt P29990)
[1] = Thailand/16681/1984, Concentration 25.0 uM, Number of replicates 1.0

Cc1cc(CO)c2cccc(NC(=O)CN3CCOCC3)c2n1
inhibition (Thailand/16681/1984, Concentration 49.95 uM, Number of replicates 2.0, Standard deviation 2.1720644748171827 %): 8.27%
inhibition (Thailand/16681/1984, Concentration 99.9 uM, Number of replicates 2.0, Standard deviation 1.8504772771832996 %): 15.1%

CS(=O)(=O)N1CCC(C(=O)Nc2nc3c(F)cccc3s2)CC1
inhibition (Thailand/16681/1984, Concentration 49.5 uM, Number of replicates 2.0, Standard deviation 0.96531236791799 %): 0.796%
inhibition (Thailand/16681/1984, Concentration 99.01 uM, Number of replicates 2.0, Standard deviation 0.9471689504241718 %): 0.997%
inhibition (Thailand/16681/1984, Concentration 198.0 uM, Number of replicates 2.0, Standard deviation 0.2746253667085591 %): 0.83%

NCc1cccc(NC(=O)[C@H]2CCN(C(=O)OCc3ccccc3)C2)c1
inhibition (Thailand/16681/1984, Concentration 49.5 uM, Number of replicates 2.0, Standard deviation 1.9221944810499825 %): -1.99%
inhibition (Thailand/16681/1984, Concentration 99.01 uM, Number of replicates 2.0, Standard deviation 1.6664051520702452 %): -1.6%
inhibition (Thailand/16681/1984, Concentration 198.0 uM, Number of replicates 2.0, Standard deviation 2.955416090340052 %): -1.98%

O=Cc1ccc(N2CCC(C(=O)N[C@H]3CCOc4ccc(F)cc43)CC2)cc1
inhibition [1]: 15.7%

COc1cc(Cc2cnn(-c3ccc(F)cc3)c2)nc(N2CCNCC2)n1
inhibition (Thailand/16681/1984, Concentration 49.5 uM, Number of replicates 2.0, Standard deviation 0.031215136118926425 %): 0.871%
inhibition (Thailand/16681/1984, Concentration 99.01 uM, Number of replicates 2.0, Standard deviation 1.7579341775024742 %): 1.83%
inhibition (Thailand/16681/1984, Concentration 198.0 uM, Number of replicates 2.0, Standard deviation 1.6450393762001025 %): 5.51%

O=C(O)c1ccn(C2CCN(Cc3c[nH]c4ccccc34)CC2)n1
inhibition (Thailand/16681/1984, Concentration 49.5 uM, Number of replicates 2.0, Standard deviation 2.1869842063089484 %): -2.55%
inhibition (Thailand/16681/1984, Concentration 99.01 uM, Number of replicates 2.0, Standard deviation 2.684345636447637 %): -2.42%
inhibition (Thailand/16681/1984, Concentration 198.0 uM, Number of replicates 2.0, Standard deviation 2.4976754742252494 %): -2.46%

Cc1cnc(NC(=O)C2CCN(c3ccc(C=O)cc3)CC2)c([N+](=O)[O-])c1
inhibition [1]: 14.4%

Cc1cc(CO)c2cccc(Cc3cccc(NC(=O)Cc4c[nH]c5ccccc45)c3)c2n1
inhibition (Thailand/16681/1984, Concentration 49.95 uM, Number of replicates 2.0, Standard deviation 0.8412168519630298 %): -0.469%
inhibition (Thailand/16681/1984, Concentration 99.9 uM, Number of replicates 2.0, Standard deviation 1.20193607081355 %): 3.26%

Cc1cc(CO)c2cccc(Cc3ccccc3NC(=O)C[C@H]3CCCN3)c2n1
inhibition (Thailand/16681/1984, Concentration 49.95 uM, Number of replicates 2.0, Standard deviation 2.3110961437297597 %): -1.74%
inhibition (Thailand/16681/1984, Concentration 99.9 uM, Number of replicates 1.0): -1.01%

Cc1cnccc1NC(=O)c1cncc(S(C)(=O)=O)c1
inhibition (Thailand/16681/1984, Concentration 49.5 uM, Number of replicates 2.0, Standard deviation 0.09362930826064811 %): 1.61%
inhibition (Thailand/16681/1984, Concentration 99.01 uM, Number of replicates 2.0, Standard deviation 0.10343333957385824 %): 2.02%
inhibition (Thailand/16681/1984, Concentration 198.0 uM, Number of replicates 2.0, Standard deviation 0.39657621920361824 %): 2.99%

COc1cc(CC(=O)NCc2cccnc2)nc(N2CCNCC2)n1
inhibition (Thailand/16681/1984, Concentration 49.5 uM, Number of replicates 2.0, Standard deviation 1.473545535483215 %): -5.12%
inhibition (Thailand/16681/1984, Concentration 99.01 uM, Number of replicates 2.0, Standard deviation 1.7989399422367844 %): -4.77%
inhibition (Thailand/16681/1984, Concentration 198.0 uM, Number of replicates 2.0, Standard deviation 1.3802101593440819 %): -3.61%

O=C(O)c1cc(Cl)ccc1NS(=O)(=O)c1ccc(Oc2ccccc2Cl)cc1
inhibition (Thailand/16681/1984, Concentration 49.5 uM, Number of replicates 2.0, Standard deviation 0.09788858447746204 %): 95.7%
inhibition (Thailand/16681/1984, Concentration 99.01 uM, Number of replicates 2.0, Standard deviation 0.14802782416517393 %): 94.6%
inhibition (Thailand/16681/1984, Concentration 198.0 uM, Number of replicates 2.0, Standard deviation 0.06255266668592849 %): 91.9%

O=S(=O)(Nc1ccc(Cl)cc1)c1ccc(Oc2ccccc2Cl)cc1
inhibition (Thailand/16681/1984, Concentration 49.5 uM, Number of replicates 2.0, Standard deviation 0.04775136783847868 %): 12.2%
inhibition (Thailand/16681/1984, Concentration 99.01 uM, Number of replicates 2.0, Standard deviation 0.32853232391890236 %): 22.7%
inhibition (Thailand/16681/1984, Concentration 198.0 uM, Number of replicates 2.0, Standard deviation 1.060565762839157 %): 44.5%

CNC(=O)c1cc(Cl)cc(C)c1NS(=O)(=O)c1ccc(Oc2ccccc2Cl)cc1
inhibition (Thailand/16681/1984, Concentration 49.5 uM, Number of replicates 2.0, Standard deviation 1.9936078061389018 %): -4.39%
inhibition (Thailand/16681/1984, Concentration 99.01 uM, Number of replicates 2.0, Standard deviation 1.8430300976388188 %): -5.53%
inhibition (Thailand/16681/1984, Concentration 198.0 uM, Number of replicates 2.0, Standard deviation 2.010624849106266 %): -7.09%

CNC(=O)c1cnncc1NS(=O)(=O)c1ccc(Oc2ccccc2Cl)cc1
inhibition (Thailand/16681/1984, Concentration 49.5 uM, Number of replicates 2.0, Standard deviation 2.9688082409176766 %): 2.22%
inhibition (Thailand/16681/1984, Concentration 99.01 uM, Number of replicates 2.0, Standard deviation 2.2862743420867915 %): 7.71%
inhibition (Thailand/16681/1984, Concentration 198.0 uM, Number of replicates 2.0, Standard deviation 2.701916446857586 %): 19.5%

O=C(O)c1cc(Cl)ccc1NS(=O)(=O)c1ccc(Br)cc1
inhibition (Thailand/16681/1984, Concentration 49.5 uM, Number of replicates 2.0, Standard deviation 1.3795853744617563 %): 7.98%
inhibition (Thailand/16681/1984, Concentration 99.01 uM, Number of replicates 2.0, Standard deviation 2.3616490916140984 %): 19.6%
inhibition (Thailand/16681/1984, Concentration 198.0 uM, Number of replicates 2.0, Standard deviation 0.9946440456706616 %): 67%

O=C(NCc1ccccc1)c1cc(O)ccc1NS(=O)(=O)c1ccc(Oc2ccccc2Cl)cc1
inhibition (Thailand/16681/1984, Concentration 49.5 uM, Number of replicates 2.0, Standard deviation 0.5844803568567073 %): 33.5%
inhibition (Thailand/16681/1984, Concentration 99.01 uM, Number of replicates 2.0, Standard deviation 0.18145668135528656 %): 55.3%
inhibition (Thailand/16681/1984, Concentration 198.0 uM, Number of replicates 2.0, Standard deviation 0.23302823954279267 %): 60.6%

CNC(=O)c1cc(Cl)ccc1NS(=O)(=O)c1ccc(OC)cc1
inhibition (Thailand/16681/1984, Concentration 49.5 uM, Number of replicates 2.0, Standard deviation 1.598704816821166 %): -9.51%
